According to PubChem BioAssay AID868 (SRMLSC, 2007):
Screen size: about 190,000 compounds; about 3,500 (1.8%) were called active.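 The calls were made as follows: active = inhibition above a set limit, 3 SD over mean compound inhibition (cut at about 8.4% in these data); inactive = the rest.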 This excerpt belongs to a sample that is enriched for actives.

assay: RAM signaling blockers in budding yeast – dse1pr::URA3 reporter, 5-FOA selection, primary screen (AID 868);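 also: 0% = DMSO-only wells with no growth and 100% = 10 µM 1-NA-PP1 full growth; inhibition rescues growth on 5-FOA so higher OD means more RAM inhibition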; settings: S. cerevisiae dse1pr::URA3 reporter, 5-FOA growth OD615, 2 d; at 50 µM; hits give high values; analog-sensitive cbk1-as2 kinase mutant strain

Compound | inhibition
C=CCOC(=O)C1=C(C)N=C2SCCC(=O)N2C1/C=C/c1ccccc1OC (stereo unspecified) | 1.62% (inactive)
COc1cc(CN2CCN(Cc3ccc(C)cc3)CC2)c([N+](=O)[O-])cc1OC | -0.12% (inactive)
Cc1ccc(Cl)cc1N1CCN(C(=O)c2cccc3c(=O)c(C)c(-c4ccccc4)oc23)CC1 | 8.43% (active)
O=C(CSCC(=O)Nc1cccc([N+](=O)[O-])c1)Nc1ccccc1 | 0.64% (inactive)
O=C(c1nnc(-c2ccc(Cl)cc2)o1)C1CCCC1 | 2.68% (inactive)
CN(C)c1ccc(C(=S)N2CCN(C(=S)Nc3ccc(Cl)cc3)CC2)cc1 | 4% (inactive)
O=C(Nc1ccc(N2CCN(C(=O)c3cccs3)CC2)cc1)c1cccnc1Cl | 0.88% (inactive)
COC(=O)[C@@H](NC(=O)Nc1cc(Cl)ccc1C)C(C)C | 1.68% (inactive)
COc1ccc(C)cc1NC(=O)C(Sc1ccccc1)c1ccccc1 (stereo unspecified) | 12% (active)
COC(=O)CSc1nc(C2CC2)nc2ccccc12 | -0.4% (inactive)
NC(=O)COC(=O)c1cc(S(=O)(=O)N2CCN(c3ccccc3)CC2)ccc1Cl | 5.02% (inactive)
CCOC(=O)C1(CC2CCCCO2)CCN(Cc2nc(-c3cccs3)oc2C)CC1 (stereo unspecified) | 0.26% (inactive)
CN1CCN(S(=O)(=O)c2cccc(C(=O)N3CCc4ccccc43)c2)CC1 | 1.24% (inactive)
CSc1ncccc1C(=O)Nc1nc2ccc(F)cc2s1 | 2.36% (inactive)
O=C(NCCCNc1ccc([N+](=O)[O-])cc1Cl)c1ccccc1F | 1.43% (inactive)
COC(=O)Cc1ccc(Oc2ncc(C(F)(F)F)cc2Cl)cc1 | 0.6% (inactive)
Nc1ccc(-c2nnc(-c3ccc(-c4ccccc4)cc3)o2)cc1 | 6.59% (inactive)
N#CC(=C1SC=CS1)c1nc(-c2ccccc2)cs1 | 3.35% (inactive)
COc1ccc(-n2cnc3cc(C(=O)NC4CCCC4)ccc32)cc1 | -0.87% (inactive)
Cc1cc2ccccc2n1CCC(=O)O | -0.54% (inactive)
Cc1ccc2[nH]cc(CCCN3C(=O)c4ccccc4C3=O)c2c1 | 8.46% (active)
CCCCNC(=O)c1c[nH]c2ccc(S(=O)(=O)Nc3ccc(OCC)cc3)cc2c1=O | 5.33% (inactive)
COc1ccc(/C=C(\NC(=O)c2ccc(OCC(C)C)cc2)C(=O)OCc2ccco2)cc1 | 11.7% (active)
CCOc1cc(NC(=O)c2ccccn2)c(OCC)cc1NC(=O)c1ccc(OC)cc1 | 10.6% (active)

Compound | inhibition
Cc1ccc(N=Cc2c(O)n(-c3nccs3)c(=O)c3ccccc23)c(C)c1 | 8.99% (active)
CCCNC(=O)c1c(Cl)cnn1-c1ccc(C)cc1 | -1.52% (inactive)
CCCCC(=O)Nc1cc(C)c2c(=O)oc3ccccc3c2n1 | 7.85% (inactive)
Cc1ccc(SCC(=O)c2sc(-c3ccccc3)nc2C)cc1 | 2.13% (inactive)
COC(=O)c1ccc(C(=O)OC)c(NC(=S)N2CCN(c3cc(Cl)ccc3C)CC2)c1 | 3.51% (inactive)
COc1ccc(NC(=O)Cn2c(=O)n(Cc3ccco3)c(=O)c3ccccc32)cc1 | 2.68% (inactive)
CC(=O)Nc1ccn(Cc2c(F)cccc2Cl)n1 | 0.11% (inactive)
Cc1cc([N+](=O)[O-])ccc1NC(=O)c1ccc(NC(=O)C(C)C)cc1 | 0% (inactive)
Cc1cccc(N2CCN(C(=O)c3cnn4c(C(F)F)cc(-c5ccccc5)nc34)CC2)c1C | 12.1% (active)
CCOC(=O)c1sc2nc(CSCC(=O)OCc3ccc(C(=O)OC)o3)[nH]c(=O)c2c1C | 12.6% (active)
CCOC(=O)CNc1nc(Cl)nc(Nc2ccccc2)n1 | 5.04% (inactive)
C/C=C(\C)C(=O)NCCN1C2=NC[C@H](Cc3ccc(O)cc3)N2C[C@@H]1Cc1ccc(OC)cc1 | -1.63% (inactive)
O=C(CSc1nc(-c2ccco2)cc(C(F)(F)F)n1)NCc1cccs1 | 5.13% (inactive)
CCCC(NS(=O)(=O)c1ccc(OC)cc1)C(=O)O (stereo unspecified) | 0% (inactive)
COc1ccc(NC(=O)COC(=O)c2ccc(NS(=O)(=O)/C=C/c3ccccc3)cc2)cc1 | 4.45% (inactive)
CCN=C1S/C(=C\c2cc(Br)ccc2OCC(=O)OCC)C(=O)N1CC | 11.5% (active)
CN1CCN(c2ccc(NC(=O)COc3ccc(Cl)cc3Cl)cc2)CC1 | 1.03% (inactive)
CN(C)CCSc1nc(N)c2c3c(sc2n1)COC(C)(C)C3 | 0.35% (inactive)
COc1ccc(/C=C/C(=O)Nc2ccc3c(c2)OCCO3)cc1OC | 1.12% (inactive)
Cc1cnc(NC(=O)CSc2nnc(-c3ccc(Cl)cc3Cl)n2N)s1 | 2.06% (inactive)
Cc1ccccc1C(=O)OC1OC(=O)C(Cl)=C1Nc1ccccc1 (stereo unspecified) | 6.67% (inactive)
N#Cc1ccc(-c2ccc(F)cc2)nc1Sc1ccccc1 | 9.92% (active)
CC(/C=N/NC(=O)c1ccncc1)=C\c1ccco1 | 1.91% (inactive)
CC(C)(C)c1ccc(/C=C2\SC(=O)N=C2N)cc1 | 3.69% (inactive)

Compound | inhibition
CCOC(=O)c1sc(/N=C/C2=C(O)CC(C)(C)CC2=O)c(C(=O)OCC)c1C | 4.52% (inactive)
COC(=O)c1sccc1NC(=O)c1csc2c1CCCC2 | 12% (active)
O=C(NCCCN1CCOCC1)c1ccccc1NS(=O)(=O)c1ccc(Br)cc1 | 1.86% (inactive)
COC(=O)CCSc1cc([N+](=O)[O-])cc2c1c(C1OCCS1)nn2-c1ccccc1 (stereo unspecified) | 17.6% (active)
O=C1Oc2ccccc2C(=O)/C1=C/c1ccccc1O | 0.25% (inactive)
CCS(=O)(=O)Nc1ccc(C2=NN(C(C)=O)C(c3cccs3)C2)cc1 (stereo unspecified) | -0.12% (inactive)
CCN(C(=O)COC(=O)/C=C/c1nc2ccccc2s1)C1CCS(=O)(=O)C1 (stereo unspecified) | 2.32% (inactive)
COc1ccccc1Oc1ccc(S(=O)(=O)Nc2cccnc2)cc1 | -0.91% (inactive)
COc1ccc(C(=O)CN(C(=O)c2ccc(Cl)cc2)N2C(=O)c3ccccc3C2=O)cc1 | 4.27% (inactive)
CCNC(=O)NC(=O)C(C)OC(=O)C1CCN(S(=O)(=O)c2ccccc2F)CC1 (stereo unspecified) | -0.96% (inactive)
COc1ccccc1Cn1c(=S)[nH]c2cc(C(=O)N3CCN(C)CC3)ccc2c1=O | 2.83% (inactive)
Cc1ccc(-n2c(SCC(=O)N/N=C/C=C/c3ccccc3[N+](=O)[O-])nc3ccccc3c2=O)cc1 | 10.3% (active)
COc1ccc2c(CC(=O)OCC(=O)Nc3ccccc3[N+](=O)[O-])coc2c1 | 10% (active)
Cc1cccc(Oc2c([N+](=O)[O-])c(=O)n(C)c3ccccc23)c1 | 2.19% (inactive)
NC(N)=Nc1nc2ccc(Br)cc2c(=O)[nH]1 | -0.37% (inactive)
NC(=O)COc1ccc(NC(=O)c2ccccc2-c2ccccc2)cc1 | 0.63% (inactive)
CCSc1nc(C)nc2c1oc1ccccc12 | 3.79% (inactive)
COc1ccc(OCC(=O)Nc2cc(C)c(Cl)cc2OC)c([N+](=O)[O-])c1 | 1.54% (inactive)
O=C1/C(=C/c2cccs2)CCC1C1CCCC1 (stereo unspecified) | 2.26% (inactive)
Cc1cccc(N2C(=O)CC(SC(N)=Nc3ccccc3)C2=O)c1 (stereo unspecified) | 5.62% (inactive)
Cc1ccc(C(=O)c2c(NC(=O)c3ccncc3)sc3c2CCCC3)cc1 | 1.55% (inactive)
CC(=O)NC(Cc1ccc(F)c(F)c1)C(=O)NC1CCN(C(=O)c2ccc(C)cc2)CC1 (stereo unspecified) | 0.5% (inactive)
O=C(COc1ccccc1)NCc1ccc2c(c1)OCO2 | 3.27% (inactive)
COc1ccc(/C(C)=N/Nc2cc(C(F)(F)F)ccc2Cl)c(OC)c1 | 13.5% (active)

Compound | inhibition
Cc1c(NS(=O)(=O)c2ccc(NC3CCCC3)c([N+](=O)[O-])c2)c(=O)n(-c2ccccc2)n1C | 4.03% (inactive)
CCCCCOc1ccc(CSC2=NCCN2)cc1[N+](=O)[O-] | -0.98% (inactive)
CC(C)(C)c1ccc(/C=C/C(=O)NC2CCS(=O)(=O)C2)cc1 (stereo unspecified) | -1.15% (inactive)
CC1=C(C(=O)OCc2ccccc2)C(c2ccc(C(F)(F)F)cc2)NC(=O)N1CCCCCC(=O)O (stereo unspecified) | 7.19% (inactive)
CCOC(=O)C(NC(C)=O)C(=O)Nc1ccc(OC)cc1 (stereo unspecified) | 1.23% (inactive)
O=C(CSc1ccccc1)Nc1ccc(NC(=O)c2ccco2)cc1 | 3.77% (inactive)
Cc1ccc(N(C(=O)C(F)(F)F)C(C(=O)NC2CCCCC2)c2ccncc2)cc1C (stereo unspecified) | 4.82% (inactive)
Cc1ccc(C(=O)NC(=S)Nc2ccccc2C)cc1 | -0.37% (inactive)
Cc1ccc(-c2cc(C(=O)N/N=C/C=C/c3ccccc3)n[nH]2)o1 | 2.69% (inactive)
C/C(N)=C(/C#N)C(=O)COC(=O)c1cc(-c2ccccc2)nc2ccc(Br)cc12 | 3.84% (inactive)
COc1ccc(CCNc2nc(-c3cccc(NC(C)=O)c3)cs2)cc1OC | -0.26% (inactive)
CCCC1NC(=S)NC(C)=C1C(C)=O (stereo unspecified) | 1.13% (inactive)
COc1cc(N2C(=O)c3ccccc3C2=O)c(Cl)cc1C(=O)OCC(=O)N1CCOCC1 | 0.61% (inactive)
O=C(CSc1nc(O)c(Cc2ccccc2)c(=O)[nH]1)Nc1nc2c(s1)CCCC2 | 2.38% (inactive)
CCOc1ccc(NC(=O)c2ccc(CSc3nnnn3C)cc2)cc1 | 2.05% (inactive)
O=C1Cc2ccccc2Sc2ccc(Cl)cc21 | 9.58% (active)
O=C(OCC(=O)c1cccs1)C1=COCCO1 | 0.33% (inactive)
COc1ccc(S(=O)(=O)N(C)CC(=O)Nc2ccc3c(c2)OCCO3)cc1OC | 9.23% (active)
O=C(Nc1ccc(Sc2ccc(Br)cc2)cc1)c1ccco1 | 9.42% (active)
O=C(COC(=O)/C=C/c1nc2ccccc2s1)Nc1ccccc1Oc1ccccc1 | 14.3% (active)
C/C=N/NC(=O)CCCC(=O)N/N=C/C | 0.88% (inactive)
CCOC(=O)C1=C(C)N=c2s/c(=C\C(=O)OC)c(=O)n2C1c1ccc(OC)cc1 (stereo unspecified) | 2.7% (inactive)
CCn1c(SCC(=O)Nc2ccc(S(=O)(=O)Nc3onc(C)c3C)cc2)nnc1-c1ccccc1 | 4.88% (inactive)
O=C(Nc1ccc2c(c1)CCC2)c1ccc(Br)s1 | 1.86% (inactive)
